MITF inh – inhibitors of MITF; TRPM1 promoter luciferase, luminescence, 24 h; inhibition, % (no concentration beside the values); 37,000 tested, 0.28% active; AID 2240; in the data active = inhibition above about 85%; inconclusive = no clear call, values can overlap the other calls; inactive = below about 68%;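 note: human melanocyte line stably carrying TRPM1 promoter luciferase reporter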
Shh pathway inh – blocks Sonic Hedgehog signaling | Shh-LIGHT2 Gli-luciferase reporter, 30 h | inhibition, % (no concentration beside the values) | 22,000 tested, 2.1% active | AID 2313;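 active = mean inhibition across valid replicates above about 65%, limit read from the data; inconclusive = mean under the limit, yet half or more replicates past it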;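 note: pathway switched on by Shh-conditioned medium diluted 1 in 25 in low serum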
NOMO-1 viab – STK33 inhibitor candidate reducing NOMO-1 cell viability; NOMO-1 AML viability, CellTiter-Glo luminescence, 72 h; inhibition, % (no concentration beside the values); 37,000 tested, 7.5% active; AID 2330; in the data active = inhibition above about 80%; inconclusive = no clear call, values can overlap the other calls
A number is an active result; – = inactive; ? = inconclusive; · = not tested or not shown. An excerpt weighted towards active compounds, which were near 8.1% of everything screened.

SMILES	MITF inh	Shh pathway inh	NOMO-1 viab
CC(=O)O[C@H]1C(=O)[C@@]2(C)C([C@H](OC(=O)c3ccccc3)[C@]3(O)C[C@H](OC(=O)[C@H](O)[C@@H](NC(=O)c4ccccc4)c4ccccc4)C(C)=C1C3(C)C)[C@]1(OC(C)=O)CO[C@@H]1C[C@@H]2O (stereo not given in full)	–	–	97.6
COc1ccccc1-c1nnc(SCC(=O)Nc2ccccc2C(F)(F)F)n1C	–	·	–
CCn1c(SCC(=O)Nc2ccccc2C(F)(F)F)nnc1-c1cccc(C)c1	–	·	–
C[C@@H]1CN([C@@H](C)CO)C(=O)c2cccc(NC(=O)Nc3ccc(F)cc3)c2O[C@H]1CN(C)S(=O)(=O)c1ccc(Cl)cc1	–	–	–
C[C@@H]1CN([C@@H](C)CO)C(=O)c2cc(NC(=O)Nc3ccc4c(c3)OCO4)ccc2O[C@H]1CN(C)Cc1ccc(Cl)c(Cl)c1	–	–	95
COc1ccccc1OCC(=O)Nc1sc2c(c1C#N)CCCCC2	–	·	–
Cc1cccc(NC(=O)CN(C)S(=O)(=O)c2ccc3ccccc3c2)c1C	–	·	–
C[C@@H]1CCCCO[C@H](CN(C)Cc2ccncc2)[C@@H](C)CN([C@H](C)CO)C(=O)c2cc(NC(=O)CCCCCC(=O)Nc3ccccc3N)ccc2O1	–	·	–
CC1(C)CC[C@]2(C(=O)O)CC[C@]3(C)C(=CCC4[C@@]5(C)CC[C@H](O[C@@H]6O[C@H](C(=O)O)[C@@H](O[C@@H]7OC[C@@H](O)[C@H](O)[C@H]7O)[C@H](O)[C@H]6O)C(C)(C)C5CC[C@]43C)C2C1 (stereo not given in full)	–	105.0	116.3
Cc1cccc(-n2c(SCC(=O)c3ccccc3)nnc2-c2cccs2)c1C	–	·	–
O=C(O)CN(CC(=O)O)S(=O)(=O)c1ccc(Cl)cc1	–	·	–
C[C@@H]1CN([C@H](C)CO)C(=O)c2cc(NC(=O)Nc3ccc(C(F)(F)F)cc3)ccc2O[C@H]1CN(C)C(=O)Nc1ccc(C(F)(F)F)cc1	–	–	108.6
CCc1ccc(CCC(=O)Nc2ccc(Cl)cc2Cl)o1	–	·	–
Cc1nc(SCC(=O)Nc2ccc(Br)cc2)n[nH]1	–	·	–
CCn1c(SCC(=O)Nc2cc(C)c(Cl)cc2OC)nnc1-c1cccs1	–	·	–
CC(Oc1ccc(Cl)cc1Cl)C(=O)NC(=S)Nc1sc2c(c1C#N)CCCC2 (stereo not given)	–	·	–
CC1=CCC(C(C)(C)O[C@@H]2O[C@H](CO[C@@H]3O[C@H](COC(=O)c4cc(O)c(O)c(O)c4)[C@@H](O)[C@H](O)[C@H]3O)[C@@H](O)[C@H](O)[C@H]2O)CC1 (stereo not given in full)	·	–	·
CCC1C(=O)O[C@]23C=C[C@@H]4C(C(=O)O)=CO[C@H](OC12)[C@@H]43 (stereo not given in full)	–	–	–
C[C@@H]1CN([C@@H](C)CO)C(=O)c2cccc(NC(=O)Nc3ccc(C(F)(F)F)cc3)c2O[C@@H]1CN(C)C(=O)Nc1ccccc1	–	–	111.7
C[C@@H]1CN([C@H](C)CO)C(=O)Cc2cc(NS(=O)(=O)c3ccc(F)cc3)ccc2O[C@@H]1CN(C)Cc1ccc(C(F)(F)F)cc1	–	?	111.0
CC(C)(C)C(/C=C/c1ccc(Cl)cc1Cl)n1nnnc1C(C)(C)N1CCOCC1 (stereo not given)	–	–	–
COc1ccc(OCC(=O)N2CCN(S(=O)(=O)c3ccc(OC)cc3)CC2)cc1	–	·	–
Cc1cc(N(CC(=O)NC2CCCCC2)S(C)(=O)=O)ccc1Br	–	·	–
O=C(O)COc1ccc(C(=O)Nc2ccc(F)cc2)cc1	–	·	–
Cc1cc(C(=O)Nc2cccc3c2O[C@@H](CN(C)Cc2ccccc2)[C@@H](C)CN([C@H](C)CO)C3=O)n(C)n1	–	–	–
SMILES	MITF inh	Shh pathway inh	NOMO-1 viab
Cc1ccc(S(=O)(=O)Nc2ccc3c(c2)CC(=O)N([C@@H](C)CO)C[C@H](C)[C@@H](CN(C)CC2CCCCC2)O3)cc1	–	–	?
COC(=O)/C=C/S(=O)(=O)c1ccc(NC(C)=O)cc1	–	94.4	125.5
Cc1csc2sc(-c3ccnc(SCC(=O)NCc4ccccc4)n3)c(C)c12	–	·	112.9
C[C@H](CO)N1C[C@H](C)[C@H](CN(C)CC2CCCCC2)Oc2c(NC(=O)c3nc4ccccc4s3)cccc2C1=O	–	–	?
C[C@@H]1CN([C@H](C)CO)C(=O)c2cccc(NC(=O)Nc3cccc4ccccc34)c2O[C@@H]1CN(C)Cc1ccc(C(=O)O)cc1	–	–	–
O=C(Cn1c2ccccc2n2nc(-c3ccco3)nc12)c1ccccc1	–	·	–
CCCOc1ccc2nc(NC(=O)OC)[nH]c2c1	–	–	104
CC1=C(C#N)C(c2cc(F)ccc2F)C(C(=O)OCc2ccccc2)=C(N)O1 (stereo not given)	–	–	–
C[C@H]1C[C@@H]2[C@H]([C@@H](O)C[C@@]3(C)[C@H]2CC[C@]3(O)C(=O)CO)[C@@]2(C)C=CC(=O)C=C12	–	70	–
C[C@@H]1CN([C@H](C)CO)C(=O)Cc2cc(NC(=O)Nc3ccc(C(F)(F)F)cc3)ccc2O[C@H]1CN(C)Cc1ccc(C(=O)O)cc1	–	–	–
CC(C)NC(=O)Nc1ccc2c(c1)CC(=O)N([C@H](C)CO)C[C@@H](C)[C@@H](CN(C)Cc1ccc(Cl)c(Cl)c1)O2	–	–	–
COc1ccc(NC(=O)Nc2ccc3c(c2)C(=O)N([C@H](C)CO)C[C@H](C)[C@@H](CN(C)Cc2ccc(C(F)(F)F)cc2)OCCCC[C@@H](C)O3)cc1	–	–	110
C[C@@H]1C[C@H]2OC[C@@]3(C)CCC[C@](C)(C23)[C@@]1(O)CCc1ccoc1 (stereo not given in full)	·	–	·
CS(=O)(=O)N(CC(=O)Nc1cc(C(F)(F)F)ccc1Cl)c1cccc([N+](=O)[O-])c1	–	·	–
COC(=O)c1cc(NC(=O)CSc2nc(C)cc(C)n2)cc(C(=O)OC)c1	–	·	114
Nc1nc(-c2ccco2)nn1C(=O)c1ccco1	–	·	–
COc1ccc(S(=O)(=O)Nc2ccc3c(c2)C(=O)N([C@@H](C)CO)C[C@H](C)[C@H](CN(C)Cc2ccc(Cl)c(Cl)c2)O3)cc1	–	–	93.0
C[C@@H]1CN([C@@H](C)CO)C(=O)Cc2cc(NC(=O)Nc3ccc(C(F)(F)F)cc3)ccc2O[C@@H]1CN(C)S(=O)(=O)c1cccs1	–	–	111.1
COc1ccc(F)cc1S(=O)(=O)NCc1cccnc1	–	·	–
Cc1c(Cl)cccc1NC(=O)CN(c1ccc(I)cc1)S(C)(=O)=O	–	·	–
Cc1cc(C(=O)Nc2cccc3c2O[C@H](CN(C)Cc2ccc(C(=O)Nc4ccccc4N)cc2)[C@@H](C)CN([C@@H](C)CO)C3=O)n(C)n1	–	·	?
C=CCN(CC=C)C(=O)Cc1ccccc1OC	–	–	–
Cc1sc2ncnc(SCC(=O)Nc3ccc4c(c3)OCCO4)c2c1C	–	·	–
C[C@@H]1CN([C@@H](C)CO)C(=O)Cc2cc(NC(=O)Nc3ccc(C(F)(F)F)cc3)ccc2O[C@@H]1CN(C)S(=O)(=O)c1ccc(Cl)cc1	–	–	104
FC(F)(F)C1(C(F)(F)F)N=C(c2ccccc2)NC(c2ccccc2)=N1	–	–	–
COC(=O)c1ccccc1NC(=O)COc1ccc2ccccc2c1Br	–	·	83.8
COC(=O)c1ccccc1NC(=O)COc1ccc(C)cc1C	–	·	–

Assay outcomes: PubChem, Broad Institute
